Experimental data published in ChEMBL document CHEMBL1961873, “Compounds: GSK PKIS; Assays: Nanosyn kinase panel” (2012).

Target: T1, Serine/threonine-protein kinase TBK1 (Homo sapiens) (UniProt Q9UHD2)
T1 sequence (whole entry): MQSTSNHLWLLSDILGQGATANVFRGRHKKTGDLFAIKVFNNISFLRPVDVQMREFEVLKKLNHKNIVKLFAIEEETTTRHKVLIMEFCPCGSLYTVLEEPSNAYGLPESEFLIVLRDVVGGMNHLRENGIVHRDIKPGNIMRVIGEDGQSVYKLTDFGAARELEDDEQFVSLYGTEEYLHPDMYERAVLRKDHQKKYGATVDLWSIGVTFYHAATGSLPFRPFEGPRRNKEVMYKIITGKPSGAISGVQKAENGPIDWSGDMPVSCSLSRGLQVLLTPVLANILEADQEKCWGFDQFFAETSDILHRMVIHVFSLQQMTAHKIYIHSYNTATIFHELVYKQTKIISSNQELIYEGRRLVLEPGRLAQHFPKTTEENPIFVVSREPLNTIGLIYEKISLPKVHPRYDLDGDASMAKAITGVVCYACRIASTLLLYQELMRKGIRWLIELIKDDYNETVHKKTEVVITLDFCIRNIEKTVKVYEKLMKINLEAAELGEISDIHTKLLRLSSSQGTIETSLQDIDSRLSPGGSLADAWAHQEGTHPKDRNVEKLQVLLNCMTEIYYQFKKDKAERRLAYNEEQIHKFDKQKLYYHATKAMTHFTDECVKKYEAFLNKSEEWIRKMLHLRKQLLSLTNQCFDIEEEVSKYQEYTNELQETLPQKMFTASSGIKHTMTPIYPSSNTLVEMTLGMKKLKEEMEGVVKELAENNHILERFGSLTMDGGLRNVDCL
Settings: at 1 µM
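Further: values are mean inhibition of TBK1, screened as part of the GSK published kinase inhibitor set.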

SMILES | inhibition [%]
COc1cc(/C=N/Nc2ncnc3[nH]ncc23)ccc1O | 21.1
COc1cc(Nc2nccc(Nc3ccc4c(C)n[nH]c4c3)n2)cc(OC)c1OC | 26.3
COc1cc2c(cc1Nc1nc(Nc3ccsc3C(N)=O)c3cc[nH]c3n1)N(C(=O)CN(C)C)CCC2(C)C | 50.7
CCn1c(-c2nonc2N)nc2c(C#CC(C)(C)O)nc(OC[C@H](N)c3ccccc3)cc21 | 6.85
COC(=O)Nc1nc2ccc(S(=O)(=O)c3ccc(NC(=O)Nc4cc(C(F)(F)F)ccc4F)cc3)cc2[nH]1 | 3.98
N#Cc1c(NC(=O)c2ccc(F)cc2)sc2c1CCCC2 | 0.54
CCn1c(-c2nonc2N)nc2c(C#CC(C)(C)O)ncc(OC3CCNCC3)c21 | 45.9
CCn1c(-c2nonc2N)nc2cnc(Oc3cccc(NC(=O)c4ccc(N(C)C)cc4)c3)cc21 | 6.31
Fc1cccc(COc2ccc(Nc3ncnc4sc(-c5ccco5)cc34)cc2Cl)c1 | 2.89
O=S(=O)(CCNCc1ccc(-c2ccc3ncnc(Nc4ccc(OCc5cccc(F)c5)c(Cl)c4)c3c2)o1)c1ccccc1 | 5.89
COc1cccc(-n2ncc3c(N/N=C/c4ccc(F)cc4)ncnc32)c1 | 6.85
NC(=O)c1sc(-n2cnc3ccc(C(F)(F)F)cc32)cc1OCc1ccccc1Br | 2.04
NS(=O)(=O)c1ccc(N/N=C2\C(=O)Nc3ccc4ncccc4c32)cc1 | 50.4
c1ccc(-c2nc3n(c2-c2ccc4c(c2)OCO4)CCC3)nc1 | 2.71
CCNC(=O)O[C@H]1CN[C@H](C#Cc2cc3ncnc(Nc4ccc(OCc5cccc(F)c5)c(Cl)c4)c3s2)C1 | 3.67
COc1ccc(-c2cc(-c3c[nH]nc3-c3ccccn3)ccn2)cc1 | 6.38
Nc1nc(-c2cccc(Cl)c2)c(-c2ccc3ncccc3n2)s1 | 4.37

SMILES | inhibition [%]
Clc1ccc(-c2nn3ncccc3c2-c2ccnc(Nc3ccccc3)n2)cc1 | 2.57
CCN1CCC(CC(=O)Nc2n[nH]c3nnc(-c4cccc(F)c4F)cc23)CC1 | 4.19
CN1CCC(n2cnc(-c3ccc(F)cc3)c2-c2ccnc(N)n2)CC1 | 3.54
CNC(=O)c1cncc(/C=C/c2ccccc2Cl)c1 | 4.1
CC(C)COC(=O)c1ccc2c(c1)/C(=C/Nc1ccc(S(N)(=O)=O)cc1)C(=O)N2 | 82.9
CCN(CC)S(=O)(=O)c1ccc(OC)c(Nc2ncc(-c3ccccc3)o2)c1 | 4.22
COc1ccc(-c2oc3ncnc(N)c3c2-c2ccc(NC(=O)Nc3cc(C(F)(F)F)ccc3F)cc2)cc1 | 3.95
COc1ccc(CNC(=O)c2ccc(-c3cc(-c4nnc(C)o4)ccc3C)cc2)cc1 | 4.66
CC(C)(CO)CNC(=O)c1ccc2c(c1)/C(=N/Nc1ccc(S(N)(=O)=O)cc1)C(=O)N2 | 63.4
Cc1cccc2c1NC(=O)/C2=N\Nc1ccc(S(N)(=O)=O)cc1 | 3.42
Cc1ccc2c(-c3ccnc(Nc4ccccc4)n3)c(-c3ccc(F)cc3)nn2n1 | 2.79
CNC(=O)c1cccc(C#Cc2cncnc2Nc2ccc(OCc3cccc(F)c3)c(Cl)c2)c1 | 0.61
c1cc(-c2cnn3nc(N4CCOCC4)ccc23)nc(NC2CC2)n1 | 6.36
FC(F)(F)c1cccc(-c2nn3ncccc3c2-c2ccnc(Nc3ccc4c(c3)OCCO4)n2)c1 | 2.28
CC1=C(C(=O)Nc2cc(Cl)c3[nH]ncc3c2)C(c2ccc(C(F)(F)F)cc2)CC(=O)N1 (centres undefined) | 3.48
COc1cc(N2CCN(C(C)C)CC2)ccc1Nc1nc(Nc2ccc(F)cc2C(N)=O)c2cc[nH]c2n1 | 6.76
O=C(Nc1n[nH]c2cc(-c3ccc(F)cc3)ccc12)C1CC1 | 5.39
